# In article PMC7862700, “An all-to-all approach to the identification of sequence-specific readers for epigenetic DNA modifications on cytosine”:
# What was measured:
# Experiment in all cases: DAPPL (digital affinity profiling via proximity ligation, sequencing); 10 mM Tris-HCl pH 7.5, 50 mM NaCl, 1 mM DTT, 4% glycerol, room temperature, 30 min; GST-TFs on glutathione beads, 16-mer random dsDNA library, 0.1% formaldehyde crosslink after washing; high values mean tight binding
# FLI1 = molecular target: T1, FLI1 (Homo sapiens, UniProt Q01543 1-452); settings: protein: recombinant; tags: N-terminal GST; dsDNA, one strand shown
# T1 sequence: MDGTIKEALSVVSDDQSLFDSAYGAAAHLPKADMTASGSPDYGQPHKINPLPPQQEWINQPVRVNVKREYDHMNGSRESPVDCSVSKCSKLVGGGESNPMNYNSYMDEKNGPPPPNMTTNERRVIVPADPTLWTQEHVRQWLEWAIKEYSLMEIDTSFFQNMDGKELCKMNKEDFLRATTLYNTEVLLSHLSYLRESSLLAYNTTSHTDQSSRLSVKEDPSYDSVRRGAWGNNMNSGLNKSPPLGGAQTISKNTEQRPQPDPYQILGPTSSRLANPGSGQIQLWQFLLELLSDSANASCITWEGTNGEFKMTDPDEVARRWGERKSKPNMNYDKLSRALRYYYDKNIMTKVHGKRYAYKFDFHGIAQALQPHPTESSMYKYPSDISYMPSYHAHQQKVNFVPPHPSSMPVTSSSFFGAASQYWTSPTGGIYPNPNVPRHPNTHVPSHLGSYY
# In short: (§1)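 After expression in yeast as GST fusions, human transcription factors were bound to glutathione beads, DNA-barcoded and mixed with a tag-only sample. The pools were incubated with 200 nmole of a 16-mer random double-stranded DNA library in Tris/NaCl/DTT/glycerol buffer (30 min, room temperature), washed and crosslinked with 0.1% formaldehyde. Proximity ligation with BsaI/T4 ligase ran for 1 h at 37 °C, before PCR amplification and sequencing on an Illumina NextSeq500. Binding signal is a hexamer's read frequency for a factor divided by its frequency for the tag-only sample.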
# ELK1 = molecular target: T2, ELK1 (Homo sapiens, UniProt P19419 1-428); settings: protein: recombinant; tags: N-terminal GST; dsDNA, one strand shown
# T2 sequence: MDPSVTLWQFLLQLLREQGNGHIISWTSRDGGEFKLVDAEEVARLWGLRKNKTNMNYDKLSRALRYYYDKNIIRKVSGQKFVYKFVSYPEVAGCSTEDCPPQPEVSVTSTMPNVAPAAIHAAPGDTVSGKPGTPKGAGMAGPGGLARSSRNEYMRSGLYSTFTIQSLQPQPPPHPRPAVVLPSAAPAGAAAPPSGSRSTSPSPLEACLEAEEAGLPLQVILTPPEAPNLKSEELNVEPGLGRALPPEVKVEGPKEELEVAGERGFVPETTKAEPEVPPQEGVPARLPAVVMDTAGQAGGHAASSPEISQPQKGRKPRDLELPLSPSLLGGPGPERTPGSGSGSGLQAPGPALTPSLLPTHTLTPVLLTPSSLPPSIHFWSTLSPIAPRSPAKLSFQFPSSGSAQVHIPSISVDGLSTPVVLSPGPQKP
# In short: as §1
# GABPA = molecular target: T3, GABPA (Homo sapiens, UniProt Q06546 1-454); settings: protein: recombinant; tags: N-terminal GST; dsDNA, one strand shown
# T3 sequence: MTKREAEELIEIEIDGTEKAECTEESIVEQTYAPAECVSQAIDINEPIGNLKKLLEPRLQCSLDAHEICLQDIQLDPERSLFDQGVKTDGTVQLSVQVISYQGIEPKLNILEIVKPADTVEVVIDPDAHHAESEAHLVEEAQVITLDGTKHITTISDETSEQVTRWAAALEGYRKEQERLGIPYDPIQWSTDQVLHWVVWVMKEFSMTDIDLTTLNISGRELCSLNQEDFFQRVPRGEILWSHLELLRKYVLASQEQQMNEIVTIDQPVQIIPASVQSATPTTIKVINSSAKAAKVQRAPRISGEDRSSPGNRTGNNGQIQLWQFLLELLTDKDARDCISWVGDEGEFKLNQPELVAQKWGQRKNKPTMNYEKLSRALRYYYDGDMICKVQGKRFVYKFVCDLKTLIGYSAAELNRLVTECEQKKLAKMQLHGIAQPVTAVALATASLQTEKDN
# In short: as §1
# ERG = molecular target: T4, ERG (Homo sapiens, UniProt P11308 1-479); settings: protein: recombinant; tags: N-terminal GST; dsDNA, one strand shown
# T4 sequence: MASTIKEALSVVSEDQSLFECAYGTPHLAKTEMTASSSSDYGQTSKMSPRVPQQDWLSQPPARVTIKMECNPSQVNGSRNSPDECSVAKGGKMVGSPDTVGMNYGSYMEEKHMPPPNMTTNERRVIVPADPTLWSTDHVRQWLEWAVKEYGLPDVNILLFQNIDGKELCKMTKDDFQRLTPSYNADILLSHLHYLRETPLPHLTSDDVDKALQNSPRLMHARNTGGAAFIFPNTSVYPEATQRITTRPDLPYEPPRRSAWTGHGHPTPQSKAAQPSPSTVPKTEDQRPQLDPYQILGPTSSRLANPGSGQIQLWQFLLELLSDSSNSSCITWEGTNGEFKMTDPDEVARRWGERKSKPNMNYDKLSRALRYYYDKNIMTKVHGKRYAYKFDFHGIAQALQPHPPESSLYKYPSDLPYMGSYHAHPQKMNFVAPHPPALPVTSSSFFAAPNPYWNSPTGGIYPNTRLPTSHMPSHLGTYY
# In short: as §1
# ELF1 = ELF1 (Homo sapiens, UniProt P32519 1-619); settings: protein: recombinant; tags: N-terminal GST; dsDNA, one strand shown
# Chain of ELF1 (P32519 whole entry): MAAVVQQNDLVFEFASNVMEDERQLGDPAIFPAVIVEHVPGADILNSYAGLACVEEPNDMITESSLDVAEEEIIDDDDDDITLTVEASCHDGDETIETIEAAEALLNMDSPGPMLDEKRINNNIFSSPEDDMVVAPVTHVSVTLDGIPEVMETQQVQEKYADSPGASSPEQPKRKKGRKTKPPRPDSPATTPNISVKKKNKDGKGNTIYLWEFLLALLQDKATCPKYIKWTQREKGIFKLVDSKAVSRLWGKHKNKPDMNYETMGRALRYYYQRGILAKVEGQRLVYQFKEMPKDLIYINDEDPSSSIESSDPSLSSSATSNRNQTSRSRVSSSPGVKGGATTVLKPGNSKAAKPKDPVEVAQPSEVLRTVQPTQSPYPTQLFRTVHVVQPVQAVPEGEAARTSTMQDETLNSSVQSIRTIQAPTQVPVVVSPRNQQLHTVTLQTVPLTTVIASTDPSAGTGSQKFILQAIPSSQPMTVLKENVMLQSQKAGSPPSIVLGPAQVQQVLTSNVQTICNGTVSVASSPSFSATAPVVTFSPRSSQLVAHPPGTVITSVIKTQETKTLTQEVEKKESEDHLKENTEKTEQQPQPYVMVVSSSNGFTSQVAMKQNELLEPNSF
# In short: as §1
# EHF = molecular target: T5, EHF (Homo sapiens, UniProt Q9NZC4 1-300); settings: protein: recombinant; tags: N-terminal GST; dsDNA, one strand shown
# T5 sequence: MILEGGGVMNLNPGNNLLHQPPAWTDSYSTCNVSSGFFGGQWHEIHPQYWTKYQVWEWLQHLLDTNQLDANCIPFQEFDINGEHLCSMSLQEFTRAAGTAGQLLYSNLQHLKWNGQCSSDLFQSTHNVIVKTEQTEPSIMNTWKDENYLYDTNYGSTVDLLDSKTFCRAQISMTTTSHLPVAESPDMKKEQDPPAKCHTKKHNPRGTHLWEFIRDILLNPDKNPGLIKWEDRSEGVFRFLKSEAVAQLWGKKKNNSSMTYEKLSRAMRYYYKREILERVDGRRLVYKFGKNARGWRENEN
# In short: as §1
# SPI1 = SPI1 (Homo sapiens, UniProt P17947 1-270); settings: protein: recombinant; tags: N-terminal GST; dsDNA, one strand shown
# In short: as §1
# SPIB = SPIB (Homo sapiens, UniProt Q01892 1-262); settings: protein: recombinant; tags: N-terminal GST; dsDNA, one strand shown
# Chain of SPIB (Q01892 whole entry): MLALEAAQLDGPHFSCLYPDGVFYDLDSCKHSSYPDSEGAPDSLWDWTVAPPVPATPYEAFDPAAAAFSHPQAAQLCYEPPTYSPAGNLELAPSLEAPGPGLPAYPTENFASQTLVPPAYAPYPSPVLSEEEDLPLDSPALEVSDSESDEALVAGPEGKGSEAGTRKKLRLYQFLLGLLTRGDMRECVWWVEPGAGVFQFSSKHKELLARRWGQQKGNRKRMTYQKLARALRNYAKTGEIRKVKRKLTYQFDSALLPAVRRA
# In short: as §1
# ELK3 = molecular target: T6, ELK3 (Homo sapiens, UniProt P41970 1-407); settings: protein: recombinant; tags: N-terminal GST; dsDNA, one strand shown
# T6 sequence: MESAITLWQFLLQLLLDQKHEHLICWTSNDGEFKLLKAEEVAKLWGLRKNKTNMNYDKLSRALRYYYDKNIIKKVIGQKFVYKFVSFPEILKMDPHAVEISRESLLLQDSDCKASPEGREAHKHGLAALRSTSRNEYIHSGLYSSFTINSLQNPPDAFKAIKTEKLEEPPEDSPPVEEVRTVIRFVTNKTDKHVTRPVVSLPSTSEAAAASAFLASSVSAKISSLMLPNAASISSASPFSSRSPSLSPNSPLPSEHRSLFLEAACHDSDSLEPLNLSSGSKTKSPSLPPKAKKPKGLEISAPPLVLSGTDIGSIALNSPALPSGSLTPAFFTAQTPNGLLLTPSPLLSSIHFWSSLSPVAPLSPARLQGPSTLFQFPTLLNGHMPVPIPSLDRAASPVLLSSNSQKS
# In short: as §1
# FEV = molecular target: T7, FEV (Homo sapiens, UniProt Q99581 1-238); settings: protein: recombinant; tags: N-terminal GST; dsDNA, one strand shown
# T7 sequence: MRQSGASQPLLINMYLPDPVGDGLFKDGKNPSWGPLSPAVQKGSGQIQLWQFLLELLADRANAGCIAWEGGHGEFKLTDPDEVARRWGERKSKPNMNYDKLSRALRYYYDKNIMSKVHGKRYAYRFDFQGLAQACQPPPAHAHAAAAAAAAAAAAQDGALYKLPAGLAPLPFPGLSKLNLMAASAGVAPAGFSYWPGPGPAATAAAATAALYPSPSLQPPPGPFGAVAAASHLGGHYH
# In short: as §1
# ETV5 = ETV5 (Homo sapiens, UniProt P41161 1-510); settings: protein: recombinant; tags: N-terminal GST; dsDNA, one strand shown
# Chain of ETV5 (P41161 whole entry): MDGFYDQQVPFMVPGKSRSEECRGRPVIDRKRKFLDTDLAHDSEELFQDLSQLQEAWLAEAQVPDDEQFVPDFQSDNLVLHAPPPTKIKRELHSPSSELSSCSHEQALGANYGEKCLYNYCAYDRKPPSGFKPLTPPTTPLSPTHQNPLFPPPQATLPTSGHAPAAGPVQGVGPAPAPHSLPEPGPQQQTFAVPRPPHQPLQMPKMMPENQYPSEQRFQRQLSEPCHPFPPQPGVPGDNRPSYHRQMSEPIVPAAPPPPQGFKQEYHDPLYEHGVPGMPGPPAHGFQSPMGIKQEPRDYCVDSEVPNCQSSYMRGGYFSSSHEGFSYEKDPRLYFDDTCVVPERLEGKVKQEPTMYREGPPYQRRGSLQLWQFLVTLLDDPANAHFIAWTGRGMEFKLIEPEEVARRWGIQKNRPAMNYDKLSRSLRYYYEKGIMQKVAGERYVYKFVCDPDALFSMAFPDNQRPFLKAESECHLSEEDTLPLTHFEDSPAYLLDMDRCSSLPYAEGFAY
# In short: as §1
# HSF1 = HSF1 (Homo sapiens, UniProt Q00613 1-529); settings: protein: recombinant; tags: N-terminal GST; chain copies: 3; dsDNA, one strand shown
# Chain of HSF1 (Q00613 whole entry): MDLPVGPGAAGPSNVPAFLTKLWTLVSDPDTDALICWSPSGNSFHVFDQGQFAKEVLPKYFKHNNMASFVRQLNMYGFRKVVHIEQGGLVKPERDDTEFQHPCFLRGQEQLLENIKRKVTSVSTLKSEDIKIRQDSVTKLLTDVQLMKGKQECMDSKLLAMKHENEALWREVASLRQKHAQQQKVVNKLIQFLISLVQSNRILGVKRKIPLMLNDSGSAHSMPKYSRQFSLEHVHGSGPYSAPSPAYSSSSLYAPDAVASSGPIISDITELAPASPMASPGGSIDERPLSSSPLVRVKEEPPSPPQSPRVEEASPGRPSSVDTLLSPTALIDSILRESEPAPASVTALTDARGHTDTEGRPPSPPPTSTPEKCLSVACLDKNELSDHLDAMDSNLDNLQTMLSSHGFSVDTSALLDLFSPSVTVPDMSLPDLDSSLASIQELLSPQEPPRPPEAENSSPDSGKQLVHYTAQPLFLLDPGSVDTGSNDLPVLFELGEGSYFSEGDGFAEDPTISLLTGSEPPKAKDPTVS
# In short: as §1
# SPIC = molecular target: T8, SPIC (Homo sapiens, UniProt Q8N5J4 1-248); settings: protein: recombinant; tags: N-terminal GST; dsDNA, one strand shown
# T8 sequence: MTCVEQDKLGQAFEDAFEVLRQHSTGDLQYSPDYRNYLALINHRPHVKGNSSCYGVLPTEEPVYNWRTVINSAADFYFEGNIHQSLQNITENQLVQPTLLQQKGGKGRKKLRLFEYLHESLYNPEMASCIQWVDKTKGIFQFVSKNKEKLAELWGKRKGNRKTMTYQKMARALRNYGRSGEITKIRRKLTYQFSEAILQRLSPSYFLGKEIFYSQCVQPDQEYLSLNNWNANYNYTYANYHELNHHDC
# In short: as §1
# ELF4 = ELF4 (Homo sapiens, UniProt Q99607 1-663); settings: protein: recombinant; tags: N-terminal GST; dsDNA, one strand shown
# Chain of ELF4 (Q99607 whole entry): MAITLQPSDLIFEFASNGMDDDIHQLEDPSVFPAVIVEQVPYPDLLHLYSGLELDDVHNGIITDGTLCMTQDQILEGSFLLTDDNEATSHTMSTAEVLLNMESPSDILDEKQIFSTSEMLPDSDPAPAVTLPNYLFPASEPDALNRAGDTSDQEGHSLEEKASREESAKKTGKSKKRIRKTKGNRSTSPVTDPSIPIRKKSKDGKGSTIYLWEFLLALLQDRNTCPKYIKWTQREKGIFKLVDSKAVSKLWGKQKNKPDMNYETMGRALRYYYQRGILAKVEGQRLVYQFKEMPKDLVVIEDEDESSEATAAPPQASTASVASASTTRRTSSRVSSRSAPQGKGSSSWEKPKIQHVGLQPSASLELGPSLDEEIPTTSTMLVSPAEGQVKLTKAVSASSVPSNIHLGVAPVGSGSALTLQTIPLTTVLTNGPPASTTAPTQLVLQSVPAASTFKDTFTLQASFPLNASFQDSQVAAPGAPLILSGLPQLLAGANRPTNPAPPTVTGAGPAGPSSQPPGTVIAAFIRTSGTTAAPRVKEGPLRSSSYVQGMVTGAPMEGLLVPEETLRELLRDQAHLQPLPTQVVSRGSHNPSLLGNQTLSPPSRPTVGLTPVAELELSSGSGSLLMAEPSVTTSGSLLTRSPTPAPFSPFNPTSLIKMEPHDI
# In short: as §1
# ELK4 = molecular target: T9, ELK4 (Homo sapiens, UniProt P28324-2 1-405); settings: protein: recombinant; tags: N-terminal GST; dsDNA, one strand shown
# T9 sequence: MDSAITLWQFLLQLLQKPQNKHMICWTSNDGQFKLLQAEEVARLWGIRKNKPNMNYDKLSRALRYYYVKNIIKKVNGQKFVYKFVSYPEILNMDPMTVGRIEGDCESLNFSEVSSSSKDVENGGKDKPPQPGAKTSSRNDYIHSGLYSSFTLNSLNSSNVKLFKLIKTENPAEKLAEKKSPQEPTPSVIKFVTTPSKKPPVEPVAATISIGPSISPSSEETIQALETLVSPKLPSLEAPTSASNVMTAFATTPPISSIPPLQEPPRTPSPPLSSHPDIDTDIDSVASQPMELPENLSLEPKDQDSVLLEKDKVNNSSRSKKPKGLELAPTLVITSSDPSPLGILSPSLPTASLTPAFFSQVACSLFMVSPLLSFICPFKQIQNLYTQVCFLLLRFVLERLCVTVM
# In short: as §1
# ETV2 = molecular target: T10, ETV2 (Homo sapiens, UniProt O00321 1-342); settings: protein: recombinant; tags: N-terminal GST; dsDNA, one strand shown
# T10 sequence: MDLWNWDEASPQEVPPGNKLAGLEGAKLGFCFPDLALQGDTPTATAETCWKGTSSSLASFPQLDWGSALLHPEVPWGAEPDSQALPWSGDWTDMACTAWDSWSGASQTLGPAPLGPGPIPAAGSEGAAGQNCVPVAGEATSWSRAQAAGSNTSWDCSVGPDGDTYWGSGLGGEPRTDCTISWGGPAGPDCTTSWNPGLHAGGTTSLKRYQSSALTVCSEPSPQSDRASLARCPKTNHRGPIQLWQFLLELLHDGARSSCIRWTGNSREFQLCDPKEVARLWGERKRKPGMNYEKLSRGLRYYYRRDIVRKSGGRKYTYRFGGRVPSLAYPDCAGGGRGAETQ
# In short: as §1
# ELF3 = molecular target: T11, ELF3 (Homo sapiens, UniProt P78545 1-371); settings: protein: recombinant; tags: N-terminal GST; dsDNA, one strand shown
# T11 sequence: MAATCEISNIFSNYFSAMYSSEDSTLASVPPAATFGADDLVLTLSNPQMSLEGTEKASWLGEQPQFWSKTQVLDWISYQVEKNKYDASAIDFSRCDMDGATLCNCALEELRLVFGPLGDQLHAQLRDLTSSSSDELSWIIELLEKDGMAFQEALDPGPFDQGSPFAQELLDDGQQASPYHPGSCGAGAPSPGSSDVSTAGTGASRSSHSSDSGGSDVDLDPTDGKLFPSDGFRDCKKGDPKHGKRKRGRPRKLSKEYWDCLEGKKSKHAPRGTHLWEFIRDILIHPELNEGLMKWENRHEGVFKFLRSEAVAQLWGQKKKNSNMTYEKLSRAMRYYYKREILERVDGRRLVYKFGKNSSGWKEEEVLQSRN
# In short: as §1
# CRX = CRX (Homo sapiens, UniProt O43186 1-299); settings: protein: recombinant; tags: N-terminal GST; dsDNA, one strand shown
# Chain of CRX (O43186 whole entry): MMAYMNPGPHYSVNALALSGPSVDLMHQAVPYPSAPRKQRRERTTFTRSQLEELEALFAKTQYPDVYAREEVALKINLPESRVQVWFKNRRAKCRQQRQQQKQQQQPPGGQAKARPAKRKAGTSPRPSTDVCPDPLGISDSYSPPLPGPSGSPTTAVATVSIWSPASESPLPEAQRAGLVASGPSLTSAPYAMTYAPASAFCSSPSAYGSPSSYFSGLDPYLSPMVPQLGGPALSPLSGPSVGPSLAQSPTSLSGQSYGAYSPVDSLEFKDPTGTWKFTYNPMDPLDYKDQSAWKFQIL
# In short: as §1
# ETV1 = ETV1 (Homo sapiens, UniProt P50549 1-477); settings: protein: recombinant; tags: N-terminal GST; dsDNA, one strand shown
# Chain of ETV1 (P50549 whole entry): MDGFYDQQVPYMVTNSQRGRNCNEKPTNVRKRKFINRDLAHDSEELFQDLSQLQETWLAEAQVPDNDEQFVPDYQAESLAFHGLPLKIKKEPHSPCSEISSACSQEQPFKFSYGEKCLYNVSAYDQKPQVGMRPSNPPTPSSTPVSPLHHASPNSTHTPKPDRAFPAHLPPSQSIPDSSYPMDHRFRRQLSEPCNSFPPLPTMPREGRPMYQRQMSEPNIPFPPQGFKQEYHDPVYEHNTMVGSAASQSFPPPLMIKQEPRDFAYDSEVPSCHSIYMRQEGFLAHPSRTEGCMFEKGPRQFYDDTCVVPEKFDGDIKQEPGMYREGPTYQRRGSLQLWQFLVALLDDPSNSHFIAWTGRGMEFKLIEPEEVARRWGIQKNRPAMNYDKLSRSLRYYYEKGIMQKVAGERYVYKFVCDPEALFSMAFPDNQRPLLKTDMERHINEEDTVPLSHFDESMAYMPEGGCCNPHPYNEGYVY
# In short: as §1
sequence,measurement,setting,value
AGAAAT,binding signal,FLI1,"1.05 fold enrichment (6-mer frequency, TF over GST control)"
same,binding signal,ELK1,"1.13 fold enrichment (6-mer frequency, TF over GST control)"
same,binding signal,GABPA,"1.17 fold enrichment (6-mer frequency, TF over GST control)"
same,binding signal,ERG,"1.1 fold enrichment (6-mer frequency, TF over GST control)"
same,binding signal,ELF1,"1.15 fold enrichment (6-mer frequency, TF over GST control)"
same,binding signal,EHF,"1.16 fold enrichment (6-mer frequency, TF over GST control)"
same,binding signal,SPI1,"1.16 fold enrichment (6-mer frequency, TF over GST control)"
same,binding signal,SPIB,"1.11 fold enrichment (6-mer frequency, TF over GST control)"
same,binding signal,ELK3,"1.2 fold enrichment (6-mer frequency, TF over GST control)"
same,binding signal,FEV,"1.12 fold enrichment (6-mer frequency, TF over GST control)"
same,binding signal,ETV5,"1.17 fold enrichment (6-mer frequency, TF over GST control)"
same,binding signal,HSF1,"2.04 fold enrichment (6-mer frequency, TF over GST control)"
same,binding signal,SPIC,"1.22 fold enrichment (6-mer frequency, TF over GST control)"
same,binding signal,ELF4,"1.15 fold enrichment (6-mer frequency, TF over GST control)"
same,binding signal,ELK4,"1.03 fold enrichment (6-mer frequency, TF over GST control)"
same,binding signal,ETV2,"1.19 fold enrichment (6-mer frequency, TF over GST control)"
same,binding signal,ELF3,"1.2 fold enrichment (6-mer frequency, TF over GST control)"
same,binding signal,CRX,"1.35 fold enrichment (6-mer frequency, TF over GST control)"
same,binding signal,ETV1,"1.13 fold enrichment (6-mer frequency, TF over GST control)"
